Compound activity (PubChem BioAssay)
NFkB transloc pot = enhancers of NFkB p65 translocation in HUVEC – imaging, IL-1B stimulus, high-content imaging, primary screen; HUVEC IL-1B NFkB p65 nuclear translocation imaging; activation, % at 2 µM; actives 0.3% (n = 94,000); AID 819, 2007;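 active = activation above 40%, about the mean plus 3 SD, also judged a hit on visual image review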;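 note: percent activation is computed from the nuclear over cytoplasmic p65 intensity ratio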
INS promoter inh = inhibitors of insulin promoter-driven GFP, primary screen, imaging, TRM-6 cells (human fetal islet line), eGFP reporter, cell count; reporter expression induced with tamoxifen; inhibition, % at 2 µM; actives 0.9% (n = 130,000);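 active = inhibition above the mean plus 3 SD, with well images judged a real hit on visual review, cut at about 60% in these data, passing the limit was not always enough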
NFkB transloc inh = inhibitors of IL-1B driven NFkB p65 nuclear import, primary screen, imaging, HUVEC, IL-1B stimulus, high-content imaging; HUVEC IL-1B NFkB p65 nuclear translocation imaging; inhibition, % at 2 µM; AID 796, 2007; actives 0.43% (n = 94,000);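 active = inhibition above about 30% together with a positive call from visual inspection of the well image, limit read from the data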;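 note: nuclear over cytoplasmic p65 intensity ratio measured by imaging; 0% = IL-1B stimulated DMSO wells and 100% = unstimulated DMSO wells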
IL1B cytotox = cytotoxicity in IL-1B stimulated HUVEC, primary screen, cytotoxicity control for IL-1B NFkB translocation project, imaging, Hoechst nuclear count, IL-1B stimulus; cell count reduction, % at 2 µM; actives 0.41% (n = 94,000); AID 845, 2007; HUVEC cell count loss;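 active = cell count reduction more than 3 SD above the screen-wide mean, cut at about 70% in these data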;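 note: normalized per plate to untreated control cells as the no-loss baseline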
Numbers without * were called inactive; · = not tested or not shown. The list is not random: actives were taken first. Their share in the collection is about 1.4%.

SMILES	NFkB transloc pot	INS promoter inh	NFkB transloc inh	IL1B cytotox
COc1ccc(C(=O)c2sc3nc(C)cc(-c4cccs4)c3c2N)cc1OC	·	-103	·	·
Cc1ccccc1NC(=O)C(=O)NCc1ccccn1	10	-110	-10	9
COc1ccc2c(CC(=O)OCC(=O)NC(=O)c3cccn3C)coc2c1	·	42	·	·
CCOc1ccc(/C(O)=C2/C(=O)C(=O)N(c3nc(C)c(C)s3)C2c2ccco2)cc1 (stereo not given)	-46	·	46*	19
CC1=C(C(=O)Nc2ccccc2C)C(c2ccc(C)o2)n2c(s/c(=C/c3ccccc3)c2=O)=N1 (stereo not given)	12	77*	-12	-14
COC(=O)C1=C(C)N(Cc2ccccc2)C(=O)N[C@H]1c1ccccc1	·	-133	·	·
COc1cccc(Cn2c(NCC(C)C)nc3c2c(=O)n(C)c(=O)n3C)c1	27	-147	-27	74*
C=CCn1c(SCC(=O)NCc2ccc3c(c2)OCO3)nnc1-c1cccnc1	·	76*	·	·
Cc1nc2c3cc(Cl)ccc3n(CCN3CCCCC3)c2s1	4	-34	-4	-74
COc1ccc(S(=O)(=O)O/N=C2\CCCc3ccccc32)cc1	-12	0	12	0
Cc1ccc2c(Cl)c(C)c(N3CCCC3)nc2n1	·	77*	·	·
COc1ccc(-c2nc3ccccc3s2)cc1O	22	86*	-22	0
Cc1c(Cl)c(C(F)(F)F)nn1CC(=O)N1CCSCC1	12	100*	-12	-28
CC(C)Nc1nc(NC(C)C)nc(N(C)C#N)n1	-2	77*	2	-26
O=C(c1cnn2c(C(F)(F)F)cc(-c3ccc(Br)cc3)nc12)N1CCOCC1	-9	36	10	-1
CC(C)Cc1cc(C(=O)NCc2cccs2)no1	·	100*	·	·
Cc1nn(C)c(C)c1NC(=O)CSc1nc(Cc2ccccc2)nc2c1cnn2-c1ccccc1	-4	-27	4	-25
CCN(CC)C(=O)COc1cc(C)cc2oc(=O)cc(-c3ccccc3)c12	-33	-19	33*	5
O=C(O)C(Cc1ccccc1)N1Cc2ccccc2C1=O (stereo not given)	40*	-21	-40	5
CC(c1ccccc1)n1cc(C(=O)NCC2CCCO2)nn1 (stereo not given)	25	-11	-25	-18
N#Cc1c(N2C(=O)C3C4C=CC(C4)C3C2=O)sc2c1CCC2 (stereo not given)	7	-30	-7	-9
CCCCSCc1nc2ccccn2c1Br	·	24	·	·
CCOP(=O)(c1ccccc1)C(O)c1ccccc1 (stereo not given)	·	3	·	·
COc1cc(NC(=O)COC(=O)CNC(=O)c2cc(C)cc(C)c2)c(C)cc1[N+](=O)[O-]	·	0	·	·
C=CCNCc1cccn1-c1sc2c(c1C#N)CCCC2	-31	-36	31*	8
SMILES	NFkB transloc pot	INS promoter inh	NFkB transloc inh	IL1B cytotox
CCC(Sc1ccc2nnc(-c3ccc(F)cc3)n2n1)C(=O)OC (stereo not given)	-3	-63	3	82*
COc1ccc(/C=C/C2=NN(C)C(=O)CC2)cc1	·	85*	·	·
CC1CN(S(=O)(=O)N(C)C)CCN1S(=O)(=O)N(C)C (stereo not given)	2	13	-2	88*
CCOC(=O)c1c(NC(=O)C2CCCO2)sc(C(=O)OC(C)(C)C)c1C (stereo not given)	-99	21	99*	19
Cc1ccc(C(=O)NC(=S)N2CCN(C)CC2)cc1	-8	-14	8	3
COc1ccccc1CN1C(=O)[C@@H]2C(CC(N)=O)NC3(C(=O)Nc4c3ccc(Cl)c4C)[C@@H]2C1=O (stereo not given in full)	12	31	-12	-6
CCC1CCCCN1C(=O)CSc1nnc(-c2ccc(Cl)cc2)o1 (stereo not given)	4	·	-4	7
Cc1ccc(C(=O)N2CCN(c3ccc(Cl)cc3)CC2)cc1	-16	53	16	88*
Cc1cc(C(=O)CCl)c(C)n1CCc1ccc(F)cc1	·	100*	·	·
CC(C)OC(=O)CCCNc1ccc([N+](=O)[O-])cc1[N+](=O)[O-]	·	10	·	·
Cc1cc2ccccc2nc1SCC(=O)N1c2ccccc2CC1C (stereo not given)	11	100*	-11	2
Cc1ccccc1Cn1nc(C)c(NC(=O)c2cc3n(n2)C(C(F)F)CC(C(F)F)N3)c1C (stereo not given)	-96	5	96*	78*
COc1ccc(NC(=O)COc2ccc(C(=O)OCC(=O)N(C(C)C)C(C)C)cc2OC)cc1	·	64	·	·
